Records with an inconclusive call do not appear. A number with no mark means an inactive call. Calls of active or inactive are those of the source. Calls come from the whole dose curve.
Assay: qHTS assay to identify small molecule agonists of the hypoxia (HIF-1) signaling pathway - cell viability counter screen (AID 1224844); note: nearly all actives have a fitted effect of over 50% in size
Conditions: HRE-bla ME-180 viability, CellTiter-Glo luminescence, 17 h; series mostly up to 76.8 µM; activity change, negative = cytotoxicity: at the top concentration
Description: National Center for Advancing Translational Sciences [NCATS]
NIH Chemical Genomics Center [NCGC]
U.S. Environmental Protection Agency [EPA]
National Institutes of Environmental Health Sciences [NIEHS]
National Toxicology Program [NTP]
U.S. Food and Drug Administration [FDA]
Hypoxia-inducible factor-1 (HIF-1) is the major hypoxia-regulated transcription factor that controls cellular responses to low oxygen concentration. HIF-1 is composed of two subunits: hypoxia responsive HIF-1-alpha and constitutively expressed HIF-1-beta, which is also known as aryl hydrocarbon receptor nuclear translocator. During hypoxic conditions, HIF-1-alpha heterodimerizes with HIF-1-beta and translocates into the nucleus where the HIF-1 complex binds to the hypoxia-response element (HRE) and activates expression of target genes such as VEGF (vascular endothelial growth factor). The HIF-1 pathway is essential to normal growth and development, and is involved in the pathophysiology of cancer, inflammation, and ischemia.
Using a beta-lactamase reporter-gene under control of the hypoxia response element, a cell-based assay [CellSensor(TM) HRE-bla ME-180 from Life Technologies, Carlsbad, CA] was used to measure hypoxia-induced signaling. Tox21 10K library compounds were measured for their ability to induce the reporter gene activity. The cytotoxicity of the Tox21 compound library against HRE-bla ME-180 cell line was tested in parallel by measuring cell viability using CellTiter-Glo assay (Promega, Madison, WI) in the same assay wells.
Tox21 Assay Protocol Summary:
HRE-bla ME-180 cells were dispensed at 2,000 cells per well in 6 uL of assay medium containing 0.5% dialyzed FBS into black wall/clear-bottom 1536-well plates using a Multidrop Combi (Thermo Scientific, Waltham, MA) dispenser. After the assay plates were incubated at 37C and 5% CO2 for 5 hrs, 23 nL of compounds dissolved in DMSO, positive controls or DMSO only was transferred to each well of the assay plate using a Pintool station (Kalypsys, San Diego, CA). The assay plates were incubated at 37C and 5% CO2 for 17 hrs. One uL of LiveBLAzerTM B/G FRET substrate (CCF4-AM) (Life Technologies) was added to each well using a Flying Reagent Dispenser (FRD, Aurora Discovery, San Diego, CA). After 2 hr incubation at room temperature, fluorescence intensity (405 nm excitation, 460 nm and 530 nm emissions) was measured using an Envision plate reader (PerkinElmer, Shelton, CT). For cytotoxicity, 4 ul/well of CellTiter-Glo reagent was added into the assay plates using an FRD. After 30 min incubation at room temperature, the luminescence intensity was measured using a ViewLux plate reader (PerkinElmer).
% is set by controls: 0 for no effect and ±100 for the full control effect; potency is the fitted concentration of half-maximal effect.

| SMILES | Potency | activity change, negative = cytotoxicity |
| --- | --- | --- |
| O=[N+]([O-])c1ccc2ccc3cccc4ccc1c2c34 | 34.7 µM (active) | – |
| C=CCOC(N)=O | – | 0.717% |
| CCOP(=S)(OCC)OC(Cl)C(Cl)(Cl)Cl (stereo not given) | – | -14.7% |
| Cc1cc(SCc2sc(-c3ccc(C(F)(F)F)c(F)c3)nc2C)ccc1OCC(=O)O | 12.3 µM (active) | – |
| Cc1cc(N=Nc2ccccc2C)ccc1N | – | -29.8% |
| CC1(C)[C@H](C(=O)O[C@H](C#N)c2cccc(Oc3ccccc3)c2)[C@@H]1/C=C(\Cl)C(F)(F)F | inactive | – |
| COP(N)(=S)OC | – | 3.19% |
| CCSC(C)CC1CC(=O)C(/C(CC)=N/OC/C=C/Cl)=C(O)C1 (stereo not given) | – | 0.503% [at 35.3 µM] |
| COc1ccc(N)cc1N | – | -18.4% |
| CC(=O)C(Cl)(Cl)Cl | – | -7.31% |
| COP(=S)(OC)Oc1cc(Cl)c(Br)cc1Cl | – | -8.28% |
| Cc1cc(Cl)ccc1O[C@H](C)C(=O)O | – | -2.17% |
| CCCN(CCC)CCc1c[nH]c2ccccc12 | – | -1.25% |
| Clc1ccc(Oc2ccccc2)cc1 | – | 1.43% |
| Oc1ccc2ccc3cccc4ccc1c2c34 | – | -11.3% |
| Oc1ccc(C2(c3ccc(O)cc3)CCCCC2)cc1 | 52.1 µM (active) | – |
| OC(c1ccc(Cl)cc1)(c1ccc(Cl)cc1)C(Cl)(Cl)Cl | 21.9 µM (active) | – |
| CCC(C)(C)C(=O)OC1=C(c2ccc(Cl)cc2Cl)C(=O)OC12CCCCC2 | 49 µM (active) | – |
| CCCCCCCCc1ccc(O)cc1 | 39.1 µM (active) | – |
| CCCN(CCC)c1c([N+](=O)[O-])cc(S(N)(=O)=O)cc1[N+](=O)[O-] | 37 µM (active) | – |

| SMILES | Potency | activity change, negative = cytotoxicity |
| --- | --- | --- |
| COC(=O)N(C(=O)N1CO[C@@]2(C(=O)OC)Cc3cc(Cl)ccc3C2=N1)c1ccc(OC(F)(F)F)cc1 | – | -13.6% |
| O=c1[nH]c2ccccc2n1C1CCN(CCCC(c2ccc(F)cc2)c2ccc(F)cc2)CC1 | 21.9 µM (active) | – |
| N#CNC#N | – | 0.379% |
| COS(=O)(=O)c1ccc(C)cc1 | – | 1.89% |
| N#Cc1ccccc1N | – | -8.18% |
| Cc1cccc(OP(=O)(Oc2cccc(C)c2)Oc2cccc(C)c2)c1 | – | 1.09% |
| O=C1C=CC(=O)c2ccccc21 | 11 µM (active) | – |
| N#CCCO | – | -0.112% |
| NC(=O)c1ccc(N)nc1 | 15.5 µM (active) | – |
| N#CCc1ccc(Cl)cc1 | – | 2.36% |
| CCC(C)c1cc([N+](=O)[O-])cc([N+](=O)[O-])c1OC(=O)C=C(C)C (stereo not given) | – | -7.5% |
| O=c1[nH]c2ccccc2n1CCCN1CCC(n2c(=O)[nH]c3cc(Cl)ccc32)CC1 | – | -17.8% [at 35.3 µM] |
| O=[N+]([O-])c1cc(C(F)(F)F)c(Cl)c([N+](=O)[O-])c1Cl | 7.76 µM (active) | – |
| Cc1ccc(OP(=O)(Oc2ccccc2)Oc2ccccc2)cc1 | – | -3.03% |
| CC(C)C(=O)Cl | – | 0.725% |
| Cc1ccc(C(=O)Cl)cc1 | – | -5.6% |
| C[C@@H]1CC[C@@]2(OC1)O[C@H]1[C@@H](O)[C@H]3[C@@H]4CC[C@H]5C[C@@H](O[C@@H]6O[C@H](CO)[C@H](O[C@@H]7O[C@H](CO)[C@@H](O)[C@H](O[C@@H]8OC[C@@H](O)[C@H](O)[C@H]8O)[C@H]7O[C@@H]7O[C@H](CO)[C@@H](O)[C@H](O[C@@H]8O[C@H](CO)[C@@H](O)[C@H](O)[C@H]8O)[C@H]7O)[C@H](O)[C@H]6O)[C@H](O)C[C@]5(C)[C@H]4CC[C@]3(C)[C@H]1[C@@H]2C | 11.6 µM (active) | – |
| CC(C)(C)OO | – | -2.43% |
| CCCCCCCCCCBr | – | -0.364% |
| CCOP(=S)(OCC)SCS(=O)(=O)C(C)(C)C | – | -3.4% |

Reference: PubChem BioAssay (Tox21)
